PubChem BioAssay AID1159580 (chemical genetic matrix, 2015)
Hit rate of the full screen: of about 5,500 compounds, about 2,000 (36%) were called active. About 18% were inconclusive and are not listed. Cut-off read from the data, not from the text of the source: active = normalized growth mostly below about 0.91 (no sharp cut-off); inconclusive = no clear call, values can overlap the other calls; inactive = mostly above about 0.92. Some of the results follow.

Test: chemical genetic growth profiling, strain panel (AID 1159580);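 note: tested at 20 µM; growth read once vehicle control cultures reached saturation at 30 °C; 1 = growth at the plate median or of vehicle wells; lower values mean less growth of the strain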
Details: S. cerevisiae deletion strains, growth OD
[1] = locus YHR030C, strain SLT2, active compounds read low

Measured: normalized growth

Cc1cc(C)cc(N2C(=O)CC(Sc3ccccc3C(=O)O)C2=O)c1 (configuration not stated)
inactive: locus YAL013W, strain DEP1, active compounds read low 0.955 | locus YBR229C, strain ROT2, active compounds read low 0.987 | locus YDL101C, strain DUN1, active compounds read low 0.953 | locus YDR150W, strain NUM1, active compounds read low 0.945 | locus YEL061C, strain CIN8, active compounds read low 0.961 | locus YGR078C, strain PAC10, active compounds read low 1 | locus YHR087W, strain rtc3, active compounds read low 0.987 | locus YJR075W, strain HOC1, active compounds read low 1.01 | locus YLR058C, strain SHM2 (second series), active compounds read low 0.995 | locus YMR219W, strain ESC1, active compounds read low 0.996 | locus YMR263W, strain SAP30, active compounds read low 0.928 | locus YNL322C, strain KRE1, active compounds read low 1 | locus YPL055C, strain LGE1, active compounds read low 0.876
active: locus YDL134C, strain PPH21, active compounds read low 0.773 | [1] 0.668 | locus YJL187C, strain SWE1, active compounds read low 0.894 | locus YJR043C, strain POL32, active compounds read low 0.789 | locus YKL190W, strain CNB1, active compounds read low 0.771 | locus YLR039C, strain RIC1, active compounds read low 0.109 | locus YLR085C, strain ARP6, active compounds read low 0.619 | locus YLR262C, strain YPT6, active compounds read low 0.12 | locus YML094W, strain GIM5, active compounds read low 0.849 | locus YNL153C, strain GIM3, active compounds read low 0.876 | locus YNL298W, strain CLA4 (second series), active compounds read low 0.711 | locus YNR030W, strain Alg12, active compounds read low 0.078 | locus YOL006C, strain TOP1, active compounds read low 0.27 | locus YPL241C, strain CIN2, active compounds read low 0.0797 | locus YPR135W, strain CTF4, active compounds read low 0.222

CN(C)C(=N)N=C(N)N
inactive: locus YAL021C, strain ccr4, active compounds read low 1.01 | locus YAL026C, strain drs2, active compounds read low 1.02 | locus YAL030W, strain snc1, active compounds read low 0.997 | locus YBL061C, strain skt5, active compounds read low 1.03 | locus YBR009C, strain hhf1, active compounds read low 0.966 | locus YBR023C, strain chs3, active compounds read low 1.02 | locus YBR171W, strain sec66, active compounds read low 1.01 | locus YBR231C, strain swc5, active compounds read low 0.997 | locus YBR279W, strain paf1, active compounds read low 1.03 | locus YCL011C, strain gbp2, active compounds read low 1.01 | locus YCL016C, strain dcc1, active compounds read low 1.04 | locus YCL061C, strain MRC1, active compounds read low 0.995 | locus YCL069W, strain vba3, active compounds read low 1 | locus YCR088W, strain abp1, active compounds read low 1.01 | locus YDL005C, strain med2, active compounds read low 1.02 | locus YDL040C, strain nat1, active compounds read low 1 | locus YDR001C, strain nth1, active compounds read low 1 | locus YDR069C, strain doa4, active compounds read low 0.984 | locus YDR137W, strain rgp1, active compounds read low 1.05 | locus YDR159W, strain sac3, active compounds read low 0.893 | locus YDR195W, strain ref2 1.02 | locus YDR297W, strain sur2, active compounds read low 0.998 | locus YDR334W, strain swr1, active compounds read low 0.998 | locus YDR335W, strain msn5, active compounds read low 1.03 | locus YDR392W, strain spt3, active compounds read low 0.858 | locus YEL003W, strain gim4, active compounds read low 0.985 | locus YEL037C, strain rad23, active compounds read low 1.01 | locus YEL061C, strain CIN8 (second series), active compounds read low 1 | locus YER015W, strain faa2, active compounds read low 1.01 | locus YER016W, strain bim1, active compounds read low 1.02 | locus YER111C, strain swi4, active compounds read low 1.03 | locus YER155C, strain BEM2 (second series), active compounds read low 0.867 | locus YFR010W, strain ubp6, active compounds read low 0.978 | locus YGL167C, strain pmr1, active compounds read low 0.999 | locus YGL173C, strain kem1, active compounds read low 0.993 | locus YGL227W, strain vid30, active compounds read low 0.996 | locus YGL240W, strain doc1, active compounds read low 0.996 | locus YGL253W, strain hxk2, active compounds read low 1.04 | locus YHR013C, strain ard1, active compounds read low 1.01 | locus YHR027C, strain rpn1, active compounds read low 0.986 | [1] 1.02 | locus YHR079C, strain IRE1, active compounds read low 0.977 | locus YHR142W, strain chs7, active compounds read low 1.02 | locus YJL092W, strain hpr5, active compounds read low 0.997 | locus YJL095W, strain BCK1 (second series), active compounds read low 1.01 | locus YJL095W, strain BCK1, active compounds read low 0.987 | locus YJL115W, strain asf1, active compounds read low 1.01 | locus YJL129C, strain trk1, active compounds read low 1 | locus YJL154C, strain vps35, active compounds read low 1 | locus YJL164C, strain tpk1, active compounds read low 0.969 | locus YJL166W, strain qcr8, active compounds read low 0.982 | locus YJR066W, strain TOR1, active compounds read low 0.952 | locus YKL160W, strain elf1, active compounds read low 1.04 | locus YKR026C, strain gcn3, active compounds read low 1 | locus YKR091W, strain srl3, active compounds read low 0.998 | locus YLL001W, strain dnm1, active compounds read low 0.98 | locus YLL026W, active compounds read low 1 | locus YLL041C, strain sdh2, active compounds read low 0.998 | locus YLR027C, strain aat2, active compounds read low 0.991 | locus YLR113W, strain HOG1, active compounds read low 0.954 | locus YLR221C, strain rsa3, active compounds read low 0.963 | locus YLR258W, strain gsy2, active compounds read low 1.03 | locus YLR262C, strain YPT6 (second series), active compounds read low 0.987 | locus YLR320W, strain mms22, active compounds read low 0.93 | locus YLR342W, strain FKS1, active compounds read low 0.996 | locus YLR357W, strain rsc2, active compounds read low 1 | locus YLR370C, strain arc18, active compounds read low 1.01 | locus YLR384C, strain iki3, active compounds read low 0.99 | locus YML120C, strain ndi1, active compounds read low 0.992 | locus YMR058W, strain fet3, active compounds read low 1 | locus YMR125W, strain sto1, active compounds read low 1.01 | locus YMR129W, active compounds read low 0.992 | locus YMR205C, strain PFK2, active compounds read low 0.985 | locus YMR231W, strain pep5, active compounds read low 1 | locus YNL071W, strain lat1, active compounds read low 0.995 | locus YNL183C, strain NPR1, active compounds read low 0.923 | locus YNL209W, strain ssb2, active compounds read low 1.02 | locus YNL248C, strain rpa49, active compounds read low 1.02 | locus YNL322C, strain KRE1 (second series), active compounds read low 1.02 | locus YNR049C, strain mso1, active compounds read low 0.992 | locus YOR001W, strain rrp6, active compounds read low 0.948 | locus YOR070C, strain gyp1, active compounds read low 1.01 | locus YOR080W, strain dia2, active compounds read low 1 | locus YOR083W, strain WHI5, active compounds read low 0.975 | locus YOR106W, strain vam3, active compounds read low 1.02 | locus YOR231W, strain MKK1, active compounds read low 0.99 | locus YOR265W, strain rbl2, active compounds read low 1.01 | locus YOR270C, strain vph1, active compounds read low 0.929 | locus YOR290C, strain snf2, active compounds read low 1.05 | locus YPL051W, strain arl3, active compounds read low 1.05 | locus YPL078C, strain atp4, active compounds read low 1.05 | locus YPL106C, strain sse1, active compounds read low 1.09 | locus YPL240C, strain hsp82, active compounds read low 1 | locus YPL256C, strain CLN2, active compounds read low 0.961
